Data: ChEMBL document CHEMBL3988442, “University of Dundee, Small-Polar-MMV Screening Library” (2021)
For some assays here: Entries with a potency or affinity are not part of this list.

What was measured:
Parameters in all cases: scale not given: direction of the effect not stated beside the values
[1] = molecular target: Protein translocase subunit SecA (Escherichia coli (strain K12)) (UniProt P10408); experiment: Assay to Identify E. coli SecA ATPase Inhibitors; assay type: functional; conditions: 30 µM
Sequence of Protein translocase subunit SecA (Escherichia coli (strain K12)) (P10408 whole entry): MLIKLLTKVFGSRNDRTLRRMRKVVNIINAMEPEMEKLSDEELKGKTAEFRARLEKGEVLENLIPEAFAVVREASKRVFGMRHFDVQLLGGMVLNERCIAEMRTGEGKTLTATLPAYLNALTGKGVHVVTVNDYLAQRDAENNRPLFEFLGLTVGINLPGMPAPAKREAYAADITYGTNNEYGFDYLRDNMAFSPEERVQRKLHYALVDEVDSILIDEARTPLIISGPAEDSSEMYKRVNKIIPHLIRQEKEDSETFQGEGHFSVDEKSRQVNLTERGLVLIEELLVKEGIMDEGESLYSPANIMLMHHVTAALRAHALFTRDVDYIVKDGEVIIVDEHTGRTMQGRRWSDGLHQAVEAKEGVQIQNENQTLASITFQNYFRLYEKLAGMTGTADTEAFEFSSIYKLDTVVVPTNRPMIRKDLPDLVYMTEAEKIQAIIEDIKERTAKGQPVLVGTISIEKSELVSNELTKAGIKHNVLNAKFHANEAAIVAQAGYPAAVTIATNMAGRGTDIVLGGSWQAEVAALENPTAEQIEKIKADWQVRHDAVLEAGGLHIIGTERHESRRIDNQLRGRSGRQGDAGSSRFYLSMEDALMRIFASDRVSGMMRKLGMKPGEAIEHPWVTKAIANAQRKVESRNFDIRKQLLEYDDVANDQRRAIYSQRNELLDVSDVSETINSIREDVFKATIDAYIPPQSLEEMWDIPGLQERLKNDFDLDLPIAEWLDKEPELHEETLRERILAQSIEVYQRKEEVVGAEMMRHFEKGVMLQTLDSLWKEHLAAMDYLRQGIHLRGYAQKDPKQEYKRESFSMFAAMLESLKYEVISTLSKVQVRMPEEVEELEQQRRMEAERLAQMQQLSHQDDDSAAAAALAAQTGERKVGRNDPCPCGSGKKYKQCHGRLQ

[2] = molecular target: T1, Ubiquitin-activating enzyme e1, putative (Leishmania donovani (strain BPK282A1)) (UniProt E9BSI1); experiment: Leishmania donovani Ubiquitin Activating Enzyme (LdE1); assay type: functional; conditions: 30 µM
T1 sequence (whole entry): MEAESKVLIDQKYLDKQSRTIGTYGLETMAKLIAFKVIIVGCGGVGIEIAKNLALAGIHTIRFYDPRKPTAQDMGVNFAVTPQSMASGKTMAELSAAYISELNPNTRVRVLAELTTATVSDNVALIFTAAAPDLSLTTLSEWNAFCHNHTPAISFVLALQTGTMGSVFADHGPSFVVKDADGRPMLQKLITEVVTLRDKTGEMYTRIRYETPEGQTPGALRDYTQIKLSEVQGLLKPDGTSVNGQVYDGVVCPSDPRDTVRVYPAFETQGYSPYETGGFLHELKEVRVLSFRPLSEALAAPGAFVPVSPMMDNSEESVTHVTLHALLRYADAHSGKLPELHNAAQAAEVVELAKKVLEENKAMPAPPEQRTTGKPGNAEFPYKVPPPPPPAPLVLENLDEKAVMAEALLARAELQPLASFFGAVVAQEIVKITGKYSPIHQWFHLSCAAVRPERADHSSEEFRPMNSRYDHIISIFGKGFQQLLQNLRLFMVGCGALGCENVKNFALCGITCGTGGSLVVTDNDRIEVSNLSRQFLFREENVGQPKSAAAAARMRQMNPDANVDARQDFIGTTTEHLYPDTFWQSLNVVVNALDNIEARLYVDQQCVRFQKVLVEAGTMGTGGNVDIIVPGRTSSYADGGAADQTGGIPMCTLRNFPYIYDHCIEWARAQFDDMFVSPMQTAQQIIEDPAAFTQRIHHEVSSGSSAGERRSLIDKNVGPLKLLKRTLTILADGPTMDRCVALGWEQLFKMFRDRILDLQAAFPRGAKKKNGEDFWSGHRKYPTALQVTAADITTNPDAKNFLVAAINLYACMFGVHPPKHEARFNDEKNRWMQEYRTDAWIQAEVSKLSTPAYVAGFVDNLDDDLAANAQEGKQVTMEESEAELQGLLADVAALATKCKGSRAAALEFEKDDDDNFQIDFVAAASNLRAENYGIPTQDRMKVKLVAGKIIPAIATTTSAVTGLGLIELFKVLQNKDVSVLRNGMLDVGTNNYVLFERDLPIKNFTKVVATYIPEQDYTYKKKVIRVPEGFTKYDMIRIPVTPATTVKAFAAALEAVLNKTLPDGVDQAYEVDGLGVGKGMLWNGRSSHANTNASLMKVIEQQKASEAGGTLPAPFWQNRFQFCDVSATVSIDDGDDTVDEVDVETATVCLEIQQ

[3] = molecular target: AMP-activated protein kinase, AMPK (Homo sapiens) (UniProt P54646+O43741+P54619+Q9UGJ0+Q9Y478+Q13131+Q9UGI9); experiment: AMP-dependent Kinase enzyme assay. An in vitro enzyme assay that detects ADP turnover that is directly proportional to AMPK activity. This uses naive AMPK that is activated during the assay with MK-8722; assay type: functional; conditions: 30 µM
[4] = molecular target: Sialic acid-binding Ig-like lectin 9 (Homo sapiens) (UniProt Q9Y336); experiment: Hs-Siglec9 ALPHAscreen SOP 20170721; conditions: 10 µM
Sequence of Sialic acid-binding Ig-like lectin 9 (Homo sapiens) (Q9Y336 whole entry): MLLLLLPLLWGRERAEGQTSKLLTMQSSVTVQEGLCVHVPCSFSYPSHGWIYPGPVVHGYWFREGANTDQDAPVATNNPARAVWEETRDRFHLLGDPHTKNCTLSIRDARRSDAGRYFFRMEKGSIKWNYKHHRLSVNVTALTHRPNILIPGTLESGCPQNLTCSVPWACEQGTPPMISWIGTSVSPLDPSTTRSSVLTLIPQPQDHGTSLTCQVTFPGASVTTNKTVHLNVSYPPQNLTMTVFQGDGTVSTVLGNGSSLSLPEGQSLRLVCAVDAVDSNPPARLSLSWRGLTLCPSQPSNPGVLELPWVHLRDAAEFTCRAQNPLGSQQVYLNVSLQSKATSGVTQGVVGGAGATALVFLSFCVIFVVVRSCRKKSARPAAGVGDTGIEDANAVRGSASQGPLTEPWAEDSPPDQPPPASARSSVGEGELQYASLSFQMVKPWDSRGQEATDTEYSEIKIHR

Trypanosoma cruzi = experiment: Trypanosoma cruzi phosphomannomutase and mannose-1-phosphate guanylyltransferase assay; assay type: functional; conditions: 10 µM
[5] = molecular target: T2, Arginase-2, mitochondrial (Homo sapiens) (UniProt P78540); experiment: in vitro enzyme assay to detect the production of urea directly proportional to the activity of Arginase II; assay type: functional; conditions: 33.3 µM; also: in the data most compounds retested in dose-response had high values
T2 sequence (whole entry): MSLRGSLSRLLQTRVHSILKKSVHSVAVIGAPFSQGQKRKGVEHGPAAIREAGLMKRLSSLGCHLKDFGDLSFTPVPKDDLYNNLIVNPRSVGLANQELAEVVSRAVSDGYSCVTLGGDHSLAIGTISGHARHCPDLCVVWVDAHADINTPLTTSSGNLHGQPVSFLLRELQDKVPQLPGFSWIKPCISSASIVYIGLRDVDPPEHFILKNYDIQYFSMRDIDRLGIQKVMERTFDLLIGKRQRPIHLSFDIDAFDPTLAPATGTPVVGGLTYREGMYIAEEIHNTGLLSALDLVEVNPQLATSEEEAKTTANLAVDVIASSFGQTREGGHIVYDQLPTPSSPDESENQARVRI

[6] = molecular target: T3, Proteasome subunit beta (Trypanosoma cruzi) (UniProt O96673); experiment: Trypanosoma cruzi proteasome chymotrypsin-like activity (TcProtChymo) assay.; also: in the data most compounds retested in dose-response had high values; assay type: functional; conditions: 9.37 µM
T3 sequence (whole entry): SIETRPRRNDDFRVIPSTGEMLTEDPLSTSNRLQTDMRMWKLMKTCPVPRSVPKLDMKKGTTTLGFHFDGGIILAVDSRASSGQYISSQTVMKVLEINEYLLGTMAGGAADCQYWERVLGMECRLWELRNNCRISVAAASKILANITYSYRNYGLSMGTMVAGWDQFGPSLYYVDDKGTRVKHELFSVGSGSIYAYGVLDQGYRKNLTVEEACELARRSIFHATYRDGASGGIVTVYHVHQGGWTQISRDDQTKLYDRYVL

Homo sapiens = species on record: Homo sapiens; experiment: To identify inhibition of the IFN signalling (Jak-Stat) pathway via expression of an eGFP reporter gene under the control of an IFN-stimulated response element (ISRE) containing MxA promoter.; assay type: functional; conditions: 30 µM
[7] = molecular target: T4, Tyrosyl-tRNA synthetase, putative (Trypanosoma cruzi (strain CL Brener)) (UniProt Q4DSP6); experiment: Trypanosoma cruzi tyrosyl tRNA synthetase (TcYRS) _High Tyrosine SOP; assay type: functional; conditions: 30 µM; also: in the data most compounds retested in dose-response had high values
T4 sequence (whole entry): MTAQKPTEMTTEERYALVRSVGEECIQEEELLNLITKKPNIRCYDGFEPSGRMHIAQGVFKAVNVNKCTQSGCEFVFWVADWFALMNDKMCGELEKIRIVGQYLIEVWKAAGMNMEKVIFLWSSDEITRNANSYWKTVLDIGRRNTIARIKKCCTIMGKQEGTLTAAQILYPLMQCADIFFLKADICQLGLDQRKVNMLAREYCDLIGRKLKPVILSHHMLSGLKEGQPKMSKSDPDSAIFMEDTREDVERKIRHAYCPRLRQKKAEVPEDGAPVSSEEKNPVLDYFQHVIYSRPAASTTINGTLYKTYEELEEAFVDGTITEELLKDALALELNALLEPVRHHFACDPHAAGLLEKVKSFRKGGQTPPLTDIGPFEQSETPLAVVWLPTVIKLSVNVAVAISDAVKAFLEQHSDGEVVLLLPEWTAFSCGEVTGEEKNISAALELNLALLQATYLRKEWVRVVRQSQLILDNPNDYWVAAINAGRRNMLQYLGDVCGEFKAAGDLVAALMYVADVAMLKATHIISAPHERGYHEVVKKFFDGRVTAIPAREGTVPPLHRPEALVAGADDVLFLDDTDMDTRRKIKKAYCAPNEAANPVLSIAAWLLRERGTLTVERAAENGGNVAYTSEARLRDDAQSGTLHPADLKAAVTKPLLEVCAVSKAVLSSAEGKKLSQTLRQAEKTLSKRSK

[8] = molecular target: T4, Tyrosyl-tRNA synthetase, putative (Trypanosoma cruzi (strain CL Brener)); experiment: Trypanosoma cruzi tyrosyl tRNA synthetase (TcYRS) SOP; assay type: functional; conditions: 30 µM
[9] = molecular target: Chromo domain-containing protein 1 (Saccharomyces cerevisiae (strain ATCC 204508 / S288c) (Baker's yeast)) (UniProt P32657); experiment: ScCHD-1 Enzyme Inhibition Assay; assay type: functional; conditions: 30 µM; also: in the data most compounds retested in dose-response had high values
Sequence of Chromo domain-containing protein 1 (Saccharomyces cerevisiae (strain ATCC 204508 / S288c) (Baker's yeast)) (P32657 whole entry, the tested form may be a part): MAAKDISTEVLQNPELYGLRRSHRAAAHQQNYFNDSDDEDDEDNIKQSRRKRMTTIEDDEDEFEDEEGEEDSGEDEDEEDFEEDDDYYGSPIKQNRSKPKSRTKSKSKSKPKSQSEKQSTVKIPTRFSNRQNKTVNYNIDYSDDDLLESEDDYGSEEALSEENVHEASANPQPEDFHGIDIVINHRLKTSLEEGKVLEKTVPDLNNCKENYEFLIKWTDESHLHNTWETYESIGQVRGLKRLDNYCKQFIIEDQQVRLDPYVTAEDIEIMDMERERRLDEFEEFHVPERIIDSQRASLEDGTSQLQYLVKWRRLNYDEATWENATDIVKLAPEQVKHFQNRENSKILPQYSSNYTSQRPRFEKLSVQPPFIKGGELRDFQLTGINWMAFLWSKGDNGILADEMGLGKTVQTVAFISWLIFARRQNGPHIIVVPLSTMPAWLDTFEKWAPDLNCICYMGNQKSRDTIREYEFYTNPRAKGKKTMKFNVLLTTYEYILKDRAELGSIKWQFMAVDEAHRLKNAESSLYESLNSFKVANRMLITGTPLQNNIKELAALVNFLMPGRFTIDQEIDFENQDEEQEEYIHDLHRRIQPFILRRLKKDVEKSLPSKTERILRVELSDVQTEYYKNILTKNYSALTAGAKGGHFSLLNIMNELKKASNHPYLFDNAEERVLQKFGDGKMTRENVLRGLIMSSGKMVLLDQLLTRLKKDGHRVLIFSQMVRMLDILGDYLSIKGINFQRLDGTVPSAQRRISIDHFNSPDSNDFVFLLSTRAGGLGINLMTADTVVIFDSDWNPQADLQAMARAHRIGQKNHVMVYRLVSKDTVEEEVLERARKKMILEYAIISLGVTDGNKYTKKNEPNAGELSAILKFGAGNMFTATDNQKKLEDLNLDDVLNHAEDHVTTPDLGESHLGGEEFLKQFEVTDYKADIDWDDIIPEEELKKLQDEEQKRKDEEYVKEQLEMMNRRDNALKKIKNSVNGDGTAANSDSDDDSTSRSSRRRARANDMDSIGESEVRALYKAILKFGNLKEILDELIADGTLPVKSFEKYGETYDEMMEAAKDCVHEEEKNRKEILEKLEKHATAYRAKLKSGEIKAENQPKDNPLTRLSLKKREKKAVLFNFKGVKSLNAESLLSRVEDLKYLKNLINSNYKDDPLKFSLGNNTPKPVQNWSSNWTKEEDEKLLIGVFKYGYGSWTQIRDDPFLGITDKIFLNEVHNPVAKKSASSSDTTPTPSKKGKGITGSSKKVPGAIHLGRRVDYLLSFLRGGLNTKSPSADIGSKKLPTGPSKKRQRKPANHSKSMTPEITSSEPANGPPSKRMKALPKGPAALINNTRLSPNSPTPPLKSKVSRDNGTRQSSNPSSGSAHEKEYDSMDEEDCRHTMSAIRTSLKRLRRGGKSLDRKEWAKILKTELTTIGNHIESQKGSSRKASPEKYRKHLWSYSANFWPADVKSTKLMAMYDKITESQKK

SMILES	Percent Effect [1]	Percent Effect [2]	Percent Effect [3]	Percent Effect [4]	Percent Effect (Trypanosoma cruzi)	Percent Effect [5]	Percent Effect [6]	Percent Effect (Homo sapiens)	Percent Effect [7]	Percent Effect [8]	Percent Effect [9]
COc1ccc(-n2cnnc2SCCC#N)cn1	-2.65%	8%	0.911%	11.1%	4.38%	18.2%	11.3%	-11.2%	6.01%	21%	-6.98%
Cc1cnn(C2CCCN(C(=O)c3cccc(Cn4ccnc4)c3)C2)c1 (configuration not stated)	-1.7%	13.9%	-5.85%	-7.26%	2.36%	-4.09%	17.3%	25.8%	1.04%	10.1%	-30.4%
CN(C)S(=O)(=O)c1ccc(CN2CCCC2CO)o1 (configuration not stated)	-4.59%	0%	-2.33%	10.6%	-0.84%	-2.88%	-3.3%	11.2%	4.43%	3.7%	1.24%
CCN(CC)Cc1ccc(C(=O)N2CCCCC2Cn2cccn2)o1 (configuration not stated)	-1.67%	-5.41%	0.822%	4.06%	-0.0929%	-1.29%	3.23%	2.84%	0%	1.22%	0.882%
Cc1nc(C)n(CC2CCCCN2CCCS(=O)(=O)N(C)C)n1 (configuration not stated)	4.38%	16.2%	-12.4%	5.89%	2.7%	3.33%	11.9%	4.05%	4.76%	7.32%	-0.511%
O=C(CN1CCC(N2CCNC2=O)CC1)NCC(F)(F)F	-3.52%	17.7%	-4.25%	3.47%	-2.36%	4.56%	5%	9.87%	5.42%	13.9%	-4.76%
CCCS(=O)(=O)N1CCC(NC(=O)c2ccc(Cl)s2)CC1	-0.0871%	2.67%	-1.87%	5.67%	5.16%	9.9%	3.14%	-1.58%	8.2%	16.1%	-3.77%
c1cnc(N2CCC3(CCN(Cc4ccncc4)CC3)CC2)nc1	-0.982%	0%	7.11%	7.41%	-2.25%	-4.14%	13.1%	-0.931%	1.08%	5.13%	13%
Cc1cc(C)n(C2CCCN(C(=O)c3cnc4onc(C)c4c3)C2)n1 (configuration not stated)	-2.86%	5.2%	2.66%	12.3%	-1.08%	4.84%	4.77%	38.1%	1.91%	9.41%	-15.5%
CN(C(=O)c1cccc(C(=O)NS(C)(=O)=O)c1)c1ccccc1	-5.66%	15.6%	1.54%	14.7%	6.98%	-24.8%	16.5%	4.53%	6.45%	13.6%	-2.26%
CC(C)Oc1ncnc2c1CCN(C(=O)c1cccn1C)CC2	-3.69%	13.3%	9.51%	-7.87%	-4.53%	-3.03%	11.2%	9.21%	2.13%	8.97%	-0.243%
Cc1ccn(-c2ccc(C(=O)N3CCCC(n4ccnc4)C3)cc2)n1 (configuration not stated)	1.74%	-2.53%	4.22%	-1.83%	1.6%	2.66%	-2.21%	1.73%	4.43%	-3.8%	-1.63%
O=C(NCCCN1CCOCC1)c1cc(-c2ccco2)[nH]n1	-3.38%	8.22%	-11%	10.3%	-0.794%	2.4%	11.2%	0.231%	11.5%	28.4%	-2.57%
CN(C(=O)c1ccccc1Cl)C1CCN(c2ccccn2)CC1	-6.46%	23.4%	-2.17%	-1.36%	6.95%	-2.32%	12.7%	9.9%	7.62%	23.5%	-2.92%
CCCNC(=O)CN1CCN(Cc2csc(C(C)(C)C)n2)CC1	-7.74%	2.53%	-2.27%	0.111%	-4.63%	-1.14%	-7.62%	20.3%	2.46%	-3.8%	-1.83%
CCCS(=O)(=O)NCc1cccnc1OCC	0.771%	2.6%	-1.14%	3.55%	1.28%	-5.52%	6.32%	13.3%	1.07%	-1.24%	-7.12%
O[C@H]1[C@H](n2cc(-c3cccnc3)nn2)c2ccccc2C12CCNCC2	-1.28%	4.17%	-0.513%	14.2%	2.82%	12.4%	3.86%	-3.37%	3.16%	10.3%	-3.88%
CC(C)c1cc(NC(=O)CN2CCc3ccccc3C2)on1	-4.45%	28.6%	-1.59%	2.02%	5.99%	-2.85%	10.6%	14.1%	7.77%	26.8%	-12.1%
Cc1ccc(N2CCCC(NCC(=O)Nc3cc(C)no3)C2)nn1 (configuration not stated)	-1.36%	13.9%	-2.91%	-5.54%	-3.59%	0.215%	13%	17.8%	1.04%	7.59%	-23.2%
CC(C)(C)c1ccn(C2(C(=O)O)CCN(c3nccc(N)n3)CC2)n1	-4.48%	-6.94%	0.972%	0.435%	-2.23%	-0.442%	10.7%	0.112%	3.16%	-5.13%	6.06%
CC(C)c1ccsc1C(=O)N1CCCN(Cc2cscn2)CC1	-1.52%	2.6%	-0.162%	-7.44%	0.686%	-2.32%	19.8%	21.5%	18.1%	32.9%	-19.8%
Cc1cc(N2CCCN(C(=O)Cc3csc(C)n3)CC2)ccn1	0.872%	5.41%	0.202%	-1.96%	-2.7%	4.76%	20.2%	9.24%	2.65%	9.76%	-3.36%
